Changes are numbered by the printed parent chain.
Experiments:
Assay in all cases: yeast three-hybrid, YBZ-1, SC-Leu-His + 0.5 mM 3-AT, 4 days
Conditions in all cases: tags: N-Gal4 AD-HA kept; label: inside an RPR1-promoter hybrid RNA with tandem MS2 sites; ssRNA
PUM1 PUF domain R5-RRG = PUM1 PUF domain R5-RRG (Homo sapiens, UniProt Q14671 828-1176, C1007R;Q1011G)
Procedure, shortened: (§1)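 The interaction score is the log change in variant frequency from input to selection. Scores were computed in log2 with a pseudocount of 1 for absent variants, using Illumina sequencing of PCR-amplified repeat regions. The input came from four days on SC-Leu and the selection from four days on SC-Leu-His + 0.5 mM 3-AT. The cells were strain YBZ-1 (LexA–MS2 coat fusion, HIS3 reporter) co-expressing Pumilio-1 PUF domain libraries and matching RNA elements from a centromeric plasmid.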

PUM1 PUF domain R6-VWT = target: T1, PUM1 PUF domain R6-VWT (Homo sapiens, UniProt Q14671 828-1176, N1043V;Y1044W;Q1047T)
T1 sequence: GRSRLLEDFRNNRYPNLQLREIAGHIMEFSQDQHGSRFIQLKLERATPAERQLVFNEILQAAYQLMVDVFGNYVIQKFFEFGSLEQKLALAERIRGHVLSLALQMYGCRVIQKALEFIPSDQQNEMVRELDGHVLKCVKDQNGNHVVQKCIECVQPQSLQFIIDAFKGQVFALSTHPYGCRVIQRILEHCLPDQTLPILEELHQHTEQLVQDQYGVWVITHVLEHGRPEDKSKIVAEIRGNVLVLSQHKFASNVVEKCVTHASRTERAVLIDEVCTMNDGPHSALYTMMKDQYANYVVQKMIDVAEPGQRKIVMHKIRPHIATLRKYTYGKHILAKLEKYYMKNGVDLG
Procedure, shortened: as §1

PUM1 PUF domain R5-SHL = PUM1 PUF domain R5-SHL (Homo sapiens, UniProt Q14671 828-1176, C1007S;R1008H;Q1011L)
Procedure, shortened: as §1

PUM1 PUF domain R3-YYG = PUM1 PUF domain R3-YYG (Homo sapiens, UniProt Q14671 828-1176, C935Y;R936Y;Q939G)
Procedure, shortened: as §1

PUM1 PUF domain R1-RLQ = PUM1 PUF domain R1-RLQ (Homo sapiens, UniProt Q14671 828-1176, S863R;R864L)
Procedure, shortened: as §1

PUM1 PUF domain R2-LFI = PUM1 PUF domain R2-LFI (Homo sapiens, UniProt Q14671 828-1176, N899L;Y900F;Q903I)
Procedure, shortened: as §1

PUM1 PUF domain R5-RKP = PUM1 PUF domain R5-RKP (Homo sapiens, UniProt Q14671 828-1176, C1007R;R1008K;Q1011P)
Procedure, shortened: as §1

PUM1 PUF domain R5-RCK = PUM1 PUF domain R5-RCK (Homo sapiens, UniProt Q14671 828-1176, C1007R;R1008C;Q1011K)
Procedure, shortened: as §1

PUM1 PUF domain R6-IFT = target: T2, PUM1 PUF domain R6-IFT (Homo sapiens, UniProt Q14671 828-1176, N1043I;Y1044F;Q1047T)
T2 sequence: T1 sequence with V216I, W217F
Procedure, shortened: as §1

PUM1 PUF domain R6-EWL = target: T3, PUM1 PUF domain R6-EWL (Homo sapiens, UniProt Q14671 828-1176, N1043E;Y1044W;Q1047L)
T3 sequence: T1 sequence with V216E, T220L
Procedure, shortened: as §1

In the case of “GGCUAGAACUAGUGGAUCCCCCGGCGCCCGGCGGCUCGAGCCCGGGUAAGUGUAAAUAGUCUGCAUGCCGCCGGGCGCCAUGCCUGCAGGUCGACUCUAGAAAACAUG”, the binding signal (PUM1 PUF domain R5-RRG) is reported as 2.29 log2 enrichment (interaction score), the binding signal (PUM1 PUF domain R6-VWT) is reported as 1.67 log2 enrichment (interaction score) and the binding signal (PUM1 PUF domain R5-SHL) is reported as 2.34 log2 enrichment (interaction score). The binding signal (PUM1 PUF domain R3-YYG) was 4.58 log2 enrichment (interaction score).

In the case of “GGCUAGAACUAGUGGAUCCCCCGGCGCCCGGCGGCUCGAGCCCGGGUAAGUGUAAAUCGUCUGCAUGCCGCCGGGCGCCAUGCCUGCAGGUCGACUCUAGAAAACAUG”, the binding signal (PUM1 PUF domain R1-RLQ) is reported as 5.58 log2 enrichment (interaction score).

For “GGCUAGAACUAGUGGAUCCCCCGGCGCCCGGCGGCUCGAGCCCGGGUAAGUGUAAAAAGUCUGCAUGCCGCCGGGCGCCAUGCCUGCAGGUCGACUCUAGAAAACAUG”, the binding signal (PUM1 PUF domain R2-LFI) was 4.64 log2 enrichment (interaction score).

“GGCUAGAACUAGUGGAUCCCCCGGCGCCCGGCGGCUCGAGCCCGGGUAAGUGUCAAUAGUCUGCAUGCCGCCGGGCGCCAUGCCUGCAGGUCGACUCUAGAAAACAUG” was tested, and the binding signal (PUM1 PUF domain R5-RKP) was 3.3 log2 enrichment (interaction score), the binding signal (PUM1 PUF domain R5-RRG) was 4.19 log2 enrichment (interaction score) and the binding signal (PUM1 PUF domain R5-RCK) was 4.05 log2 enrichment (interaction score). The binding signal (PUM1 PUF domain R5-SHL) was 0.12 log2 enrichment (interaction score).

For “GGCUAGAACUAGUGGAUCCCCCGGCGCCCGGCGGCUCGAGCCCGGGUAAGUGUUAAUAGUCUGCAUGCCGCCGGGCGCCAUGCCUGCAGGUCGACUCUAGAAAACAUG”, the binding signal (PUM1 PUF domain R5-RRG) was 4.55 log2 enrichment (interaction score) and the binding signal (PUM1 PUF domain R5-SHL) was 2.85 log2 enrichment (interaction score).

With “GGCUAGAACUAGUGGAUCCCCCGGCGCCCGGCGGCUCGAGCCCGGGUAAGUGAAAAUAGUCUGCAUGCCGCCGGGCGCCAUGCCUGCAGGUCGACUCUAGAAAACAUG” the binding signal (PUM1 PUF domain R6-VWT) was 6.13 log2 enrichment (interaction score), the binding signal (PUM1 PUF domain R6-IFT) was 4.79 log2 enrichment (interaction score) and the binding signal (PUM1 PUF domain R6-EWL) was 7.27 log2 enrichment (interaction score).

“GGCUAGAACUAGUGGAUCCCCCGGCGCCCGGCGGCUCGAGCCCGGGUAAGUGUAAGUAGUCUGCAUGCCGCCGGGCGCCAUGCCUGCAGGUCGACUCUAGAAAACAUG” was tested, and the binding signal (PUM1 PUF domain R3-YYG) was 6.37 log2 enrichment (interaction score).

For “GGCUAGAACUAGUGGAUCCCCCGGCGCCCGGCGGCUCGAGCCCGGGUAAGUGUGAAUAGUCUGCAUGCCGCCGGGCGCCAUGCCUGCAGGUCGACUCUAGAAAACAUG”, the binding signal (PUM1 PUF domain R5-RRG) was 1.66 log2 enrichment (interaction score).

“GGCUAGAACUAGUGGAUCCCCCGGCGCCCGGCGGCUCGAGCCCGGGUAAGUGUAAAUUGUCUGCAUGCCGCCGGGCGCCAUGCCUGCAGGUCGACUCUAGAAAACAUG” was tested, and the binding signal (PUM1 PUF domain R1-RLQ) was 4.94 log2 enrichment (interaction score).

With “GGCUAGAACUAGUGGAUCCCCCGGCGCCCGGCGGCUCGAGCCCGGGUAAGUGUAAAUGGUCUGCAUGCCGCCGGGCGCCAUGCCUGCAGGUCGACUCUAGAAAACAUG” the binding signal (PUM1 PUF domain R1-RLQ) was 2.26 log2 enrichment (interaction score).

From PMC8384837, “Expanding the binding specificity for RNA recognition by a PUF domain”
